Measurements taken from ChEMBL document CHEMBL3988442, “University of Dundee, Small-Polar-MMV Screening Library” (2021).

What follows are compounds tested against Shiga toxin 2 (Escherichia coli O157:H7) (UniProt P09385+P09386) (assay: E. coli 0.157:H7 Shiga Toxin SOP - stx2 screening assay). Conditions: 30 µM.
Format: functional
Parameters: scale not given: direction of the effect not stated beside the values

| Compound | Percent Effect |
| --- | --- |
| Cc1cc(C2CCCN2CCCc2nc3ccccc3o2)on1 (stereo not given) | 28.6% |
| CS(=O)(=O)N1CCCCCC1C1CCN(c2ncccn2)CC1 (stereo not given) | 24.4% |
| O=C(c1ccco1)N1CCOCC2(CCN(C3CCOCC3)C2)C1 (stereo not given) | -31.1% |
| O=C(c1cccs1)N1CC[C@H](O)[C@@H]1Cc1ccccc1 | -7.22% |
| Cc1cc(C(=O)NCC(C)N2CCc3ccccc32)no1 (stereo not given) | -26.5% |
